Our source for the z-score and composite z-score values is PubChem BioAssay.

Assay [1] can be described thus: optical density shifts of acrAB sulA E. coli – strain DRC41, OD650, 48 h, E. coli filamentation inducer project, primary screen (AID 1152).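 Also: E. coli MC1000 strain DRC41 lacking acrAB efflux pump and sulA.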 As to conditions: higher = more signal, called active from +8 up or from −8 down.
Assay [2] can be described thus: probe aLefty1 binding on compound microarray – biochemical, small-molecule microarray, 635/667 nm fluorescence, primary screen (AID 1153).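 Also: score merges spot fluorescence with signal-to-noise ratio from the scanned slide images.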 As to conditions: higher = more signal.
The nature of assay [3]: plasmodial surface anion channel blockers, osmotic lysis – cell-based, P. falciparum Indochina, OD700, 1 h, primary screen (AID 1154). As to conditions: P. falciparum Indochina infected RBC osmotic lysis, higher = more signal, called active from +8 up or from −8 down.
Assay [4] is described as follows: plasmodial surface anion channel blockers, osmotic lysis – cell-based, P. falciparum Indochina, OD700, 2 h, primary screen (AID 1155).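 Also: lysis reports solute entry through the parasite surface anion channel PSAC.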 As to conditions: P. falciparum Indochina infected erythrocytes, higher = more signal, called active from +8 up or from −8 down.
The nature of assay [5]: changes in parasitized red cell lysis, either direction – P. falciparum Indochina, OD700, 3 h, PSAC antagonist project, primary screen (AID 1156). As to conditions: P. falciparum-infected erythrocytes, osmotic lysis, higher = more signal, called active from +8 up or from −8 down.
Assay [6] can be described thus: plasmodial surface anion channel blockers, osmotic lysis – cell-based, P. falciparum Indochina, OD700, 18 h, primary screen (AID 1157). To be noted: P. falciparum Indochina infected erythrocytes, osmotic lysis OD700, 18 h; higher = more signal, called active from +8 up or from −8 down.
Assay [7] can be described thus: S6 kinase pathway phospho-S6 level changes – cell-based, A549, cytoblot, luminescence, serum-stimulated, primary screen (AID 1158).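 Also: serum-stimulated A549 lung adenocarcinoma cells; signal is phosphorylated S6 detected by cytoblot immunostaining with HRP secondary.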 To be noted: 5 h, higher = more signal.
The target in assay [8] is NADPH oxidase 2 (Homo sapiens) (UniProt P04839). Put plainly: compounds shifting NOX2 Amplex Red fluorescence – cell-based, HEK293-NOX2, PMA-stimulated, NOX inhibitor project, primary screen (AID 1159). Also: test concentration not given here. To be noted: 45 min, higher = more signal, called active from +8 up or from −8 down.
Sequence of NADPH oxidase 2 (Homo sapiens) (P04839 whole entry, looked up): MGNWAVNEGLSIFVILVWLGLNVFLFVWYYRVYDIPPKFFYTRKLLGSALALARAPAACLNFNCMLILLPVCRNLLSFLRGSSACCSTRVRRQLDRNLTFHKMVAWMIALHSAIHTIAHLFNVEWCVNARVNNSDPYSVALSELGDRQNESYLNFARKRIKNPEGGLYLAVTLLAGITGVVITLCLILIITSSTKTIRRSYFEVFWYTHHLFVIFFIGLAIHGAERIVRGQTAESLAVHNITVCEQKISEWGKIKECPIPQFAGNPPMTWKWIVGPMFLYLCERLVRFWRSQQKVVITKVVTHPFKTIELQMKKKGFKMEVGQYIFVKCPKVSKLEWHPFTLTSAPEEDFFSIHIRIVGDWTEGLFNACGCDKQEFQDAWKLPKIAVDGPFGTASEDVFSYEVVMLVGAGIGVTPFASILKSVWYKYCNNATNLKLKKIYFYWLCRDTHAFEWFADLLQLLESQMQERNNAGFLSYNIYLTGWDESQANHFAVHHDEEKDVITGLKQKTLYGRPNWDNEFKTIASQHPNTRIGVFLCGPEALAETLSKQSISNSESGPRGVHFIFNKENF
Assay [9] deals with NADPH oxidase 4 (Homo sapiens) (UniProt Q9NPH5). The assay is described as follows: compounds shifting NOX4 Amplex Red fluorescence – cell-based, HEK293-NOX4, tetracycline-induced, NOX inhibitor project, primary screen (AID 1160). As to conditions: HEK293-NOX4, Amplex Red H2O2 fluorescence, 45 min; higher = more signal, called active from +8 up or from −8 down.
Sequence of NADPH oxidase 4 (Homo sapiens) (Q9NPH5 whole entry, looked up): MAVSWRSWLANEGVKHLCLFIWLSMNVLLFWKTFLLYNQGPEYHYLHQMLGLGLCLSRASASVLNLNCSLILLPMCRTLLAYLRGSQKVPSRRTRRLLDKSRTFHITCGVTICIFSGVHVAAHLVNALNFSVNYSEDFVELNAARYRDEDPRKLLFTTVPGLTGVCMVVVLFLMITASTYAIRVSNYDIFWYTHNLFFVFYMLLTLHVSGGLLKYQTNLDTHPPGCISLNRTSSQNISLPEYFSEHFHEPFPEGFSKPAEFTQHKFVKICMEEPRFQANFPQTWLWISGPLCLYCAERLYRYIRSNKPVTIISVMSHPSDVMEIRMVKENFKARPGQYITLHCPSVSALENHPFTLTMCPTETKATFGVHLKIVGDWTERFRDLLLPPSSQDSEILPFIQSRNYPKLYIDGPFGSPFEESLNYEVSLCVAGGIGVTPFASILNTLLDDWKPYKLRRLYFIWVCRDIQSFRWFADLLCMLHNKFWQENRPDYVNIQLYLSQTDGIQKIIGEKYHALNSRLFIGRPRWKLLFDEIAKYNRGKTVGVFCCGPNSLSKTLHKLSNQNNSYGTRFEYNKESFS
For assay [10], the target named is NADPH oxidase 5 (Homo sapiens) (UniProt Q96PH1). Put plainly: compounds shifting NOX5 Amplex Red fluorescence – cell-based, HEK293-NOX5, NOX inhibitor project, primary screen (AID 1161). As to conditions: HEK293-NOX5, ionomycin, 45 min, higher = more signal.
Sequence of NADPH oxidase 5 (Homo sapiens) (Q96PH1 whole entry, looked up): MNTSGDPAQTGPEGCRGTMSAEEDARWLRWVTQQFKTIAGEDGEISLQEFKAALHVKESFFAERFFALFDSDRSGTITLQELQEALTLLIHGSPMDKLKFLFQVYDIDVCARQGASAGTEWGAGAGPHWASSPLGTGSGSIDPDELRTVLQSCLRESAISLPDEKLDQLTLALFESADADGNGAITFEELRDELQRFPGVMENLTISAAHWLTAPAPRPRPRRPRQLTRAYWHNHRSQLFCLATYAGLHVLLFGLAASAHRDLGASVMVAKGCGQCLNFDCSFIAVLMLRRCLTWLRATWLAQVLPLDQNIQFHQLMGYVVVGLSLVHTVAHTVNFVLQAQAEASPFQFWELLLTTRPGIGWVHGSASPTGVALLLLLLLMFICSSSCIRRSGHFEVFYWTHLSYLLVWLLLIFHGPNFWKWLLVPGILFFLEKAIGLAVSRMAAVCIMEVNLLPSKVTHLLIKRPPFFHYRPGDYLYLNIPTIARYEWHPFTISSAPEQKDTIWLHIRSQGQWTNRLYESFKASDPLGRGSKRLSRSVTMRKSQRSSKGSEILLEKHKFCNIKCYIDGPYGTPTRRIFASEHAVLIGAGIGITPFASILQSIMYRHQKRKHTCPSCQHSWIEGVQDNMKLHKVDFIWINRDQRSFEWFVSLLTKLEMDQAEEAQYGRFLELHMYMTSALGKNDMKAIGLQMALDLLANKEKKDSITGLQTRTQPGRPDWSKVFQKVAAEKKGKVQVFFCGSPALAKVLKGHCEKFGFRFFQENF
Assay [11] can be described thus: compound effects on lung adenocarcinoma cell viability – A549, calcein-AM fluorescence, 48 h, basal, profiling panel (AID 1162). Also: test concentration not given here. As to conditions: higher = more signal.
A short description of assay [12]: compound effects on differentiated 3T3-L1 adipocyte viability – cell-based, 3T3-L1 adipocytes, calcein-AM fluorescence, 48 h, basal, profiling panel (AID 1163). Also: test concentration not given here. To be noted: 3T3-L1 adipocytes viability, higher = more signal.
Assay [13] is described as follows: compound effects on hepatocellular carcinoma cell viability – HepG2, calcein-AM fluorescence, 48 h, basal, profiling panel (AID 1164). Also: test concentration not given here. To be noted: higher = more signal.
A short description of assay [14]: compound effects on multiple myeloma cell viability – MM1S, calcein-AM fluorescence, 48 h, basal, profiling panel (AID 1165).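 Also: viability of MM1S multiple myeloma cells under basal unstimulated conditions; test concentration not given here.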 To be noted: higher = more signal.
Assay [15] in a line: calcein-AM signal in unstimulated myeloma cells – cell-based, calcein-AM fluorescence, 48 h, PK04 Diversity Set, profiling panel (AID 1166).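 Also: cells grown under basal conditions without added stimulus; test concentration not given here.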 As to conditions: RPMI8226 myeloma viability, higher = more signal.
Assay [16] in a line: JC-1 mitochondrial signal, unstimulated HepG2 cells – cell-based, JC-1 fluorescence, 24 h, 100 nL compound, profiling panel (AID 1167). Also: test concentration not given here. To be noted: HepG2 mitochondrial potential, higher = more signal.
Assay [17] is described as follows: JC-1 mitochondrial signal, unstimulated adipocytes – cell-based, JC-1 fluorescence, 3T3-L1 adipocytes, 24 h, 100 nL compound, profiling panel (AID 1168). Also: test concentration not given here. As to conditions: JC-1 mitochondrial fluorescence, higher = more signal, called active from +8 up or from −8 down.
Assay [18] in a line: JC-1 mitochondrial signal, unstimulated myeloma cells – cell-based, JC-1 fluorescence, RPMI8226, 24 h, 100 nL compound, profiling panel (AID 1169). Also: test concentration not given here. As to conditions: JC-1 mitochondrial potential fluorescence, higher = more signal.
Assay [19] is described as follows: JC-1 mitochondrial signal, unstimulated MM1S myeloma – cell-based, JC-1 fluorescence, 24 h, 100 nL compound, profiling panel (AID 1170). Also: test concentration not given here. As to conditions: MM1S mitochondrial potential, higher = more signal.
Assay [20] in a line: resazurin metabolic signal in A549 cells – cell-based, resazurin fluorescence, 24 h, PK04 Diversity Set, profiling panel (AID 1171). Also: test concentration not given here. To be noted: A549 viability, higher = more signal, called active from +8 up or from −8 down.

The structures appear in SMILES notation. Calls of active or inactive are those of the source.

For the compound `COCCOC(=O)N1C(=O)[C@@]2(c3cc(C#CCNC(N)=O)ccc31)[C@H](c1ccccc1OCCO)N1[C@H](c3ccccc3)[C@H](c3ccccc3)OC(=O)[C@H]1[C@@H]2C(=O)NC[C@H](O)c1ccccc1`, the z-score is 0.369 (inactive) in assay [1]; 2.18 (inactive) in assay [3]; 0.758 (inactive) in assay [4]; 0.299 (inactive) in assay [5]; 0.751 (inactive) in assay [6]; -0.209 in assay [7]. Besides, the z-score is 1.02 (inactive) in [8]; 1.17 (inactive) in assay [9]; 0.219 in assay [10]; -0.991 in assay [11]; -0.574 in assay [12]; 0.0681 in assay [13]. The z-score in [14] is -0.344; in assay [15] it was 0.941; in [16], -1.64; in assay [17] it was 0.392 (inactive); in assay [18], -0.305; in assay [19], -0.803. In addition, in assay [20], the z-score was 0.868 (inactive). Also, in [2], the composite z-score worked out at 0.346.
As to `Cc1ccc(N2C(=O)c3ccccc3[C@@H](C(=O)NCC(F)(F)F)[C@@H]2c2ccc(CO)cc2)nc1`, the z-score in [1] is 0.734 (inactive); in assay [3] it was 1.32 (inactive); in assay [4] it was 0.422 (inactive); in assay [5], 0.827 (inactive); in [6], 0.38 (inactive); in assay [7] it was 0.189. Moreover, the z-score in assay [8] was 1.22 (inactive); in assay [9], 0.32 (inactive); in assay [10] it was -0.914; in assay [11] it was 0.312; in [12], 0.603; in assay [13], 0.471. The z-score is 0.0049 in [14]; 0.51 in [15]; 1.04 in assay [16]; 0.884 (inactive) in [17]; -0.223 in assay [18]; 0.0421 in [19]. Also, the z-score in assay [20] was 0.547 (inactive). The same compound came in with a composite z-score in assay [2] of -0.0099.
For `O=[N+]([O-])c1ccc(C[n+]2ccc3ccc(O)cc3c2)o1`, the z-score in assay [1] was 0.653 (inactive); in [3], 1.08 (inactive); in assay [4], -0.678 (inactive); in assay [5], -0.859 (inactive); in assay [6], -1.53 (inactive); in [7] it was 0.829. Also, the z-score in assay [8] was -0.94 (inactive); in [9], -1.09 (inactive); in [10], -0.424; in assay [11], 1.21; in [12] it was 0.233; in [13], -0.489. For the same compound, the z-score was 0.216 in assay [14]; 0.705 in assay [15]; -1.43 in [16]; -0.157 (inactive) in assay [17]; -0.158 in assay [18]; 0.648 in assay [19]. The z-score in assay [20] was -1.02 (inactive). Further, the composite z-score in assay [2] was -0.283.
Regarding `C=C(CCCC)/C(=C/C[C@@H](OC(=O)c1ccncc1)c1ccc(CO)o1)c1cnc2ccccc2c1`, the z-score is 0.583 (inactive) in assay [1]; 7.06 (inactive) in [3]; 0.843 (inactive) in assay [4]; 1.17 (inactive) in [5]; 0.0867 (inactive) in assay [6]; -0.349 in assay [7]. Moreover, the z-score is 0.194 (inactive) in assay [8]; -0.546 (inactive) in assay [9]; -0.634 in assay [10]; 1.18 in assay [11]; 0.282 in assay [12]; -0.284 in assay [13]. In addition, the z-score was -2.48 in [14]; -1.18 in [15]; -0.526 in assay [16]; -0.586 (inactive) in [17]; -0.287 in assay [18]; 1 in [19]. For the same compound, the z-score in assay [20] is -0.0271 (inactive). The compound also displayed a composite z-score in assay [2] of 0.569.
As to `Cc1ccc(N2C(=O)c3ccccc3[C@@H](C(=O)NCc3ccccc3)[C@@H]2c2ccc(CO)cc2)nc1`, the z-score in assay [1] is 1.85 (inactive); in [3], 2.1 (inactive); in assay [4], -0.349 (inactive); in [5] it was -0.199 (inactive); in [6], -0.509 (inactive); in assay [7], -1.72. For the same compound, the z-score in [8] is -0.109 (inactive); in [9], 1.03 (inactive); in [10], 0.298; in assay [11], 1.08; in [12], 1.14; in assay [13] it was -0.296. The z-score in assay [14] was 0.2; in [15], 1.18; in assay [16], 0.532; in assay [17], 1.07 (inactive); in [18], 0.0567; in assay [19] it was 0.202. In addition, the z-score in assay [20] is 0.737 (inactive). Further, in assay [2], the composite z-score stood at 0.26.
